Source: PubChem
Shown are actives, neighbours in structure and some others; about 2.4% of the full set was active somewhere.
POLI inh: blocks human DNA polymerase iota activity; Potency, µM (highest dose often 115 µM), without a hit: at the top dose activity, negative = inhibition, hits mostly inhibitors; 390,000 tested, 1% active; AID 588590; Pol iota fluorescent replication assay, 10 min
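Pol iota at 10 nM preincubated 15 min with compounds at room temperature; reaction started with fluorescent substrate, 50 nM final. Fluorescence read kinetically at 0 and 10 min; buffer-only wells as negative control.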
Pol kappa inh-1: DNA polymerase kappa (human) inhibition; Q9UBT6; purified Pol kappa, fluorescent DNA synthesis assay, 10 min; Potency, µM (top dose mostly 107 µM), without a hit: at the top dose activity, negative = inhibition, actives largely listed as inhibitors; 400,000 tested, 0.53% active; also: % is scaled to controls: 0 for no effect and ±100 for the full control effect
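First, compounds were pin-transferred onto 10 nM Pol kappa. After 15 min at room temperature, substrate was added to 50 nM final. Fluorescence was then measured kinetically at 0 and 10 min.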
Pol beta inh: blocks human DNA polymerase beta activity | Pol beta primer extension/strand displacement, fluorescence kinetic | 340,000 tested, 1.3% active | P06746 | Potency, µM (series often up to 114 µM), without a hit: at the highest dose activity change, negative = inhibition, most hits filed as inhibitors | AID 485314; also: % is scaled to controls: 0 for no effect and ±100 for the full control effect
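10 nM enzyme + cpd, 15 min RT; start with substrate 50 nM final; read 0 min and after 10 min RT. Corrected, normalized data; 4-parameter Hill curve fit.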
WRN helicase inh-1: WRN helicase (human) inhibition; Q14191; 360,000 tested, 0.46% active; WRN helicase unwinding, fluorescent forked duplex, kinetic; Potency, µM (top dose mostly 114 µM), inactives show at the top dose activity change, negative = inhibition, usual class: inhibitors; also: % is scaled to controls: 0 for no effect and ±100 for the full control effect; nearly all actives have a fitted effect of over 55% in size
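Primary qHTS, 1536-well format. 20 nM WRN + compound, 15 min RT; start with 100 nM forked fluorophore/quencher duplex, 2 mM ATP (final); kinetic read ex 525/em 598 nm.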
FEN1 inh-1: inhibitors of human flap endonuclease 1 | P39748 | Recombinant FEN1 flap cleavage, fluorescence, 15 min | Potency, µM (series often up to 114 µM), inactives show at the top dose activity change, negative = inhibition, hits mostly inhibitors | 390,000 tested, 0.35% active | AID 588795; also: % is scaled to controls: 0 for no effect and ±100 for the full control effect; nearly all actives have a fitted effect of over 65% in size
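Read-out was taken twice, immediately and after 15 min, following addition of 50 nM substrate to 10 nM FEN1 that had sat with test compound for 15 min at room temperature. Curves came from a four-parameter Hill model.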
Pol eta inh-1: blocks human DNA polymerase eta activity. Q9Y253. recombinant Pol eta, fluorescent DNA replication assay. Potency, µM (highest dose often 114 µM), without a hit: top-dose activity change, negative = inhibition, hits mostly inhibitors. 390,000 tested, 1.2% active. AID 588591; also: % is scaled to controls: 0 for no effect and ±100 for the full control effect
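Pol eta at 10 nM preincubated with compounds 15 min at room temperature; reaction started with fluorescent substrate (50 nM final) and read kinetically at 0 and 10 min.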
PGK validate: TbPGK inhibition, hit validation. shares compounds with Pol kappa inh-1. TbPGK coupled GAPDH assay, Kinase-Glo luminescence. Potency, µM (series often up to 57.5 µM), inactives show at the highest dose activity change, negative = inhibition, hits mostly inhibitors. 500 tested, 79% active; also: % is scaled to controls: 0 for no effect and ±100 for the full control effect; nearly all actives have a fitted effect of over 65% in size
Pol iota confirm: Inhibitors of human DNA polymerase iota, confirmation; AID 720496; Pol iota primer extension, TAMRA/BHQ fluorescence; shares compounds with Pol kappa inh-1; 1,500 tested, 77% active; Potency, µM, hits mostly inhibitors
Pol kappa inh-2: Pol kappa (human) inhibition, cherry-pick confirmation. Potency, µM, most hits filed as inhibitors. shares compounds with Pol eta inh-1. 920 tested, 76% active. purified Pol-kappa, fluorescent strand-displacement substrate
Pol eta inh-2: Pol eta (human) inhibition, cherry-pick confirmation. shares compounds with Pol eta inh-1. Pol eta primer extension, TAMRA/BHQ fluorescence, 10 min. Potency, µM, most hits filed as inhibitors. 2,600 tested, 64% active. AID 720502
FEN1 inh-2: FEN1 inhibition, cherry-pick retest. shares compounds with FEN1 inh-1. FEN1 flap cleavage, TAMRA/BHQ2 fluorogenic DNA substrate. Potency, µM, usual class: inhibitors. 880 tested, 79% active. AID 720498; also: nearly all actives have a fitted effect of over 60% in size
WRN helicase inh-2: WRN helicase inhibition, cherry-pick retest; shares compounds with WRN helicase inh-1; WRN helicase DNA unwinding, fluorescence kinetic; Potency, µM (highest dose often 57.1 µM), without a hit: top-dose activity, negative = inhibition, hits mostly inhibitors; 610 tested, 63% active; AID 720497; also: nearly all actives have a fitted effect of over 65% in size
TO displacement: binds DNA, flagged in WRN inhibitor counterscreen | shares compounds with WRN helicase inh-1 | thiazole orange DNA binding displacement, fluorescence | Potency, µM (titrated, usually from 57.1 µM), for the others: at the top dose activity change, negative = inhibition, usual class: inhibitors | 610 tested, 10% active;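 also: drop in dye fluorescence marks compound binding to DNA; % is scaled to controls: 0 for no effect and ±100 for the full control effect; nearly all actives have a fitted effect of over 60% in size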
BLM helicase inh: blocks human BLM helicase in WRN counterscreen | Recombinant BLM helicase DNA unwinding, red fluorescence | 610 tested, 60% active | Potency, µM (titrated, usually from 57.1 µM), inactives show at the highest dose activity change, negative = inhibition, usual class: inhibitors | shares compounds with WRN helicase inh-1; also: nearly all actives have a fitted effect of over 60% in size
An asterisk follows results filed as active; i = inactive; ? = inconclusive; . = no result given; ! = not active in a repeat; [ ] = remark or other dose. Calls follow the shape of the dose curve; as a rule, active = well fitted curve in the direction sought with a large enough effect; inconclusive = small, poorly fitted or top-dose-only effect, or another doubt; inactive = no such curve, though single readings can be large; an effect the other way counts as inactive or inconclusive. Potency is read from the fitted curve at half-maximal effect.

SMILES | POLI inh | Pol kappa inh-1 | Pol beta inh | WRN helicase inh-1 | FEN1 inh-1 | Pol eta inh-1 | Pol iota confirm | Pol eta inh-2 | FEN1 inh-2 | WRN helicase inh-2 | TO displacement | BLM helicase inh | others
O=C(O)c1cccc(-n2cccc2/C=C/[N+](=O)[O-])c1 | ? | 14µM* | 3.5µM* | 20µM* | ? | 2.8µM* | 15* | 5.4* | 43* | 17µM* | -6% | 19µM* | PGK validate=21µM*
O=C(O)c1ccccc1/C=N/NC(=O)c1cc(-c2ccco2)nc2ccccc12 | ? | 35µM* | 8.9µM* | ? | ? | 3.2µM* | 17* | 7.6* | . | . | . | .
O=C(CCCN1C(=O)/C(=C/c2ccco2)SC1=S)Nc1cccc(C(=O)O)c1 | 14µM* | 22µM* | 3.2µM* | 35µM* | ? | 20µM* | 24* | 15* | . | 19µM* | -8% | 19µM*
O=C1/C(=C/c2ccco2)SC(=S)N1c1cccnc1 | ? | 8.9µM* | 1.6µM* | 13µM* | 28µM* | 2.8µM* | 3.8* | 5.4* | . | 22µM* | -22% | 8.6µM* | PGK validate=3.3µM*;Pol kappa inh-2=4.7*
C=COC(=O)/C=C/C | . | 12%[60.1 µM] | . | . | . | . | . | . | . | . | . | .
CCOC(=O)c1sc(N/N=C/c2ccccc2)nc1C | 29% | -2% | 30% | ? | 8% | -21% | . | . | . | . | . | .
CC/C=C\C/C=C\C/C=C\CCCCCCCC(=O)O | 13µM* | 28µM*! | . | 18µM* | -17% | 7.9µM* | 30* | 24* | . | . | . | . | Pol kappa inh-2=9.5*
CC(O)(c1ccc(Cl)cc1)c1ccc(Cl)cc1 | . | 4%[60.1 µM] | . | . | . | . | . | . | . | . | . | .
O=C(Nc1ccc(-c2nc3ccccc3[nH]2)cc1)c1ccc(C(F)(F)F)cc1 | . | . | . | . | . | . | ? | . | . | . | . | .
COC(=O)c1nn(-c2ccc3c(c2)OCO3)cc1O | -2% | -9% | 32% | 0% | -1% | -12% | . | . | . | . | . | .
CC(Oc1ccccc1)C(=O)Nc1ccccc1C(=O)OCc1cc(=O)n2nc(C(C)C)sc2n1 (stereo not drawn) | 14% | -12%[60.1 µM] | 2% | . | -4% | -14% | . | . | . | . | . | .
O=C(CCCN1C(=O)/C(=C\c2ccco2)SC1=S)Nc1ccc(O)cc1C(=O)O | 8.9µM* | 22µM* | ? | 16µM* | 50µM* | 4.5µM* | 34* | 27* | . | 7.6µM* | ? | 22µM*
O=C1CCCC(O)=C1N=Nc1ccc(C(=O)O)cc1 | 6.3µM* | 20µM* | 2.8µM* | 32µM* | 45µM* | 3.2µM* | 6* | 4.8* | ? | 7.6µM* | ? | 12µM* | PGK validate=9.2µM*
O=C(Nc1ccc(Cl)c(Cl)c1)Nc1nnc(-c2ccncc2)s1 | ? | ? | ? | ? | -9% | ? | ? | . | . | 2.7µM* | 45% | 1.2µM*
CC(C)COc1ccc(-c2nn(-c3ccccc3)cc2/C=C2/SC(=S)N(CC(=O)O)C2=O)cc1 | -15% | -3% | 23% | 1% | 2% | 28µM* | 75* | 67* | . | . | . | .
Cc1c(Br)c(=O)oc2c(Br)c(O)c(O)cc12 | 13µM* | 22µM* | 4.5µM* | 16µM* | 28µM* | 3.2µM* | 24* | 5.4* | 30* | 3.8µM* | ? | 3.4µM* | PGK validate=6.5µM*
CCOC(=O)c1c(NC(=O)CCCOc2ccc(Cl)cc2)sc2c1CCC2 | 4% | 2% | 21% | . | -4% | -11% | . | . | . | . | . | .
Cc1cc2c(n1-c1ccc(C(=O)NCC(C)c3ccccc3)cc1)CCCC2 (stereo not drawn) | -3% | 0% | 2% | . | 13% | -2% | . | . | . | . | . | .
O=C1/C(=C/C=C/c2ccco2)SC(=S)N1NS(=O)(=O)c1ccccc1 | 1.8µM* | 4.5µM* | ? | 8.9µM* | 4µM* | 1.1µM* | 2.7* | 1.7* | 17* | 4.8µM* | -18% | 7.6µM* | PGK validate=4.1µM*
SCc1nc2ccccc2[nH]1 | -5% | -12% | . | . | -12% | . | . | . | . | . | . | .
O=C1C=C(NCCc2cc(Br)c(O)c(Br)c2)C(=O)c2ncccc21 | 3.2µM* | 28µM* | . | 25µM* | 45µM* | 3.5µM* | 17* | 27* | 60* | 22µM* | ? | 19µM* | Pol kappa inh-2=24*
O=C1CCC[C@@H]2[C@@H](Cc3ccccc3)[C@@H](Nc3ccccc3)C[C@@H]3CCN1[C@@H]32 | -5% | 13% | . | . | -8% | . | . | . | . | . | . | .
